Only a selection was taken, and hits are over-represented in it overall.
ERG-DNA inh: blocks human ERG Ets domain binding to DNA | P11308 | fluorescence polarization, His-ERG Ets domain / labelled DNA | Potency, µM (top dose mostly 76.9 µM), for inactives: at the highest dose FP activity, negative = inhibition, actives largely listed as inhibitors | 370,000 tested, 0.028% active; active = well fitted inhibition curve with a large enough effect in the polarisation, with a control signal flat; inconclusive = small, poorly fitted or top-dose-only effect, or effect the other way, or a change in a side signal; inactive = no such curve, though single readings can be large or run the other way; the % refers to the polarisation;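 also: polarization taken with two DNA probes labelled with fluorescein and Texas red; potency is read from the fitted curve at half-maximal effect; % of control where 0% means no effect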
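His-tagged ERG Ets domain (1 uM in the protein solution; 300mM KCl, 50mM Tris-HCl, 1mM EDTA, 1mM DTT, pH 7.5) received compound, then a probe mix of 5 nM fluorescein-DNA and 100nM Texas-615-DNA. Fluorescence polarization was read for both dyes.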
a7 integrin act: activates integrin-mediated alleviation for muscular dystrophy; Potency, µM (top dose mostly 38.3 µM), without a hit: at the top dose activation, most hits filed as activators; 350,000 tested, 0.064% active; alpha7betagal myoblasts, beta-gal FDG fluorescence, 48 h; AID 624291;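 also: potency is read from the fitted curve at half-maximal effect; 100% = response of the positive control SU9516; nearly all actives have a fitted effect of over 60% in size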
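alpha7betagal+/- myoblasts (passage 13, 250/well) treated 48 h at 37C with compounds at 1:260 dilution of DMSO stock. Lysed, then beta-galactosidase activity read as FDG fluorescence (ex 480/em 540) after 30 min, with pre-read for autofluorescence.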
RORg inh: inhibitors of mouse ROR gamma transcriptional activity. P51450. Drosophila S2 Gal4-RORgamma UAS-luciferase reporter, 20 h. Potency, µM (top dose mostly 53.6 µM), without a hit: at the top dose activity change, negative = inhibition, usual class: inhibitors. 310,000 tested, 5.4% active; also: potency is read from the fitted curve at half-maximal effect; % is scaled to controls: 0 for no effect and ±100 for the full control effect; nearly all actives have a fitted effect of over 60% in size
Target sequence (P51450 whole entry, looked up, the tested form may be a part): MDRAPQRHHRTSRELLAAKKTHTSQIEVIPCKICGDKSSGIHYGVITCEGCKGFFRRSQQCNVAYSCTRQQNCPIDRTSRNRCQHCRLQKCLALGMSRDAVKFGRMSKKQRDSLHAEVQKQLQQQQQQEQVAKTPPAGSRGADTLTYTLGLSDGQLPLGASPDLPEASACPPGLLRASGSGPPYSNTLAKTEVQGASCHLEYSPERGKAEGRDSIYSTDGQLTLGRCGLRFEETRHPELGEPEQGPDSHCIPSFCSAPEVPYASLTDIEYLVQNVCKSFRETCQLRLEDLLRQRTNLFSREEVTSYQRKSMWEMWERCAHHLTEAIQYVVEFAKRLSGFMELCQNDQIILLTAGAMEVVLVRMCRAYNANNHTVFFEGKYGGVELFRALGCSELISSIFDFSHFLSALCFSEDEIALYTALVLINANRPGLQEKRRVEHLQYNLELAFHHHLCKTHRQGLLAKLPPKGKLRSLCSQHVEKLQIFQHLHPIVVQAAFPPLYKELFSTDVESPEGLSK
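Using a luciferase readout, inhibitors were identified by reduced reporter activity in Drosophila cells coexpressing a copper-inducible Gal4–ROR gamma fusion and UAS-driven Photinus luciferase, incubated 20 hr after 700 uM copper sulfate.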
Gal4-VP16 FLuc: Gal4-VP16 reporter inhibition counter-screen | 310,000 tested, 3.5% active | Potency, µM (series often up to 53.6 µM), for the others: at the top dose activity, negative = inhibition, hits mostly inhibitors | Drosophila S2 Gal4-VP16 UAS-luciferase, luminescence, 20 h;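 also: Gal4-VP16 expression switched on by copper sulfate through the metallothionein promoter; potency is read from the fitted curve at half-maximal effect; % is scaled to controls: 0 for no effect and ±100 for the full control effect; nearly all actives have a fitted effect of over 50% in size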
Giardia killer: Giardia lamblia killing | activity change, % at 7.66 µM, hits read low | AID 540267 | Giardia lamblia trophozoite viability | 340,000 tested, 0.15% active; in the data active = activity change below about -80%; inconclusive = between about -30% and that limit;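 also: parasites exposed to compound for two days anaerobically before the ATP read; % is scaled to controls: 0 for no effect and ±100 for the full control effect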
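Killing of trophozoites was scored by loss of ATP luminescence after a 48 hrs anaerobic exposure to compounds at 37 deg C, using 100 cells per well.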
Starred values were filed as active, the others as inactive; ? = inconclusive; nt = no result given; [ ] = remark or other dose. Unless noted, calls follow the shape of the dose curve; as a rule, active = well fitted curve in the direction sought with a large enough effect; inconclusive = small, poorly fitted or top-dose-only effect, or another doubt; inactive = no such curve, though single readings can be large; an effect the other way counts as inactive or inconclusive.

SMILES	ERG-DNA inh	a7 integrin act	RORg inh	Gal4-VP16 FLuc	Giardia killer
CCCCC1=CC2=C(OC(C)=O)C(=O)C(C)(OC(=O)C3CCCC3)C(=O)C2=CO1 (stereo not drawn)	nt	nt	9%	-2%	nt
CCc1ccc(C(=O)CN2C(=O)NC3(CCc4ccccc43)C2=O)cc1 (stereo not drawn)	4%	1%	nt	nt	-8
O=C(/C=C/c1ccco1)NC(=S)Nc1ccccn1	5%	-39%	10µM*	?	-16
S=C(NCc1cccs1)Nc1cccc2ccccc12	-6%	-19%	3.5µM*	?	9
COc1ccc(Oc2cn[nH]c2-c2ccc(OCC(=O)NN)cc2O)cc1	-12%	0%	-15%	0%	-1
CN1CCN(c2ccc(NC(=S)NC(=O)/C=C/c3ccco3)cc2)CC1	-1%	-6%	11µM*	11µM*	16
CCOC(=O)C1=C(C)NC(=S)NC1C (stereo not drawn)	-2%	5%	?	-3%	5
CCOC(=O)c1c(-c2ccc(OC)c(OC)c2)csc1NC(=O)c1ccc(C)cc1	-5%	nt	nt	nt	nt
O=C(N/N=C/c1ccncc1)c1ccccc1[N+](=O)[O-]	13%	16%	-18%	2%	-6
CC(C)(C)c1nnc(NC(=O)c2cc(-c3ccccc3)nc3ccccc23)s1	-12%	15%	5.6µM*	10µM*	-4
Cc1cc(C(=O)NC(=S)Nc2cccc(NC(=O)C(C)C)c2)ccc1[N+](=O)[O-]	6%	-9%	10µM*	?	15
Brc1ccc(CNc2ccc3ncccc3c2)cc1	-4%	-24%	?	7.1µM*	-1
Cc1nc(NC2CCCCC2)c2nc(-c3ccccc3)n(CC3CCN(C)CC3)c2n1	nt	nt	-4%	-14%	nt
O=C(NC(=S)NNC(=O)[C@H]1C[C@@H]1c1ccccc1)c1cccc(F)c1	8%	-2%	11µM*	?	-5
N#C/C(=C/c1ccc(Sc2nc3ccccc3[nH]2)o1)c1cccc(Br)c1	5%	-48%	?	?	12
CNC(=S)/N=C/NOCc1ccc(Cl)cc1Cl	6%	-29%	-24%	-11%	1
CCCCCCCCC(=O)N/N=C/c1ccccn1	nt	-13%	-88%	-8%	11
COc1cccc(C(=O)Oc2ccc(/C=N/Nc3ccc(C(=O)O)cc3)cc2OC)c1	-9%	4%	-11%[1.91 µM]	2.2µM*	-10
O=C(NC(=S)Nc1cccc2cnccc12)c1ccccc1	-4%	?	10µM*	?	-3
CC1=NN(C(=O)c2ccc(Cn3nc(C)cc3C)o2)C(O)(C(F)(F)F)C1 (stereo not drawn)	-2%	4%	6.3µM*	5.6µM*	-4
CC(NC(=S)NCCN1CCOCC1)C12CC3CC(CC(C3)C1)C2 (stereo not drawn)	-6%	9%	5µM*	-14%[10 µM]	25
CC(C)(C)C1CCC(C(=O)Nc2nccs2)CC1 (stereo not drawn)	2%	-25%	4.5µM*	8.9µM*	-5
Cc1cc(SCC(=O)O)nc2ccccc12	0%	-16%	-15%	3%	-16
CC(=O)Nc1ccc(-c2nnc(SCC(=O)c3ccc([N+](=O)[O-])cc3)o2)cc1	7%	nt	nt	nt	nt
CCOC(=O)CNC(=O)c1ccc(SCC)cc1	6%	2%	-16%	-4%	-4
SMILES	ERG-DNA inh	a7 integrin act	RORg inh	Gal4-VP16 FLuc	Giardia killer
O=c1c2ccccc2[nH]c(=S)n1C1CCCCC1	1%	-8%	0.89µM*	2.8µM*	-3
S=C(NCCc1ccccn1)Nc1ccc(Cl)cc1	7%	-20%	6.3µM*	?	-8
COc1ccc(-c2csc(NC(C)=O)n2)cc1OC	-6%	-16%	51%	19%	4
CC(C)COc1ccc(CNC(=S)N/N=C/c2ccc([N+](=O)[O-])cc2)cc1	-2%	-14%	1.4µM*	4.5µM*	2
Cc1ccc2nc(SCC3CCCCO3)[nH]c2c1 (stereo not drawn)	6%	27%	5.6µM*	6.3µM*	-15
COc1ccc2c(c1)OCC(Cc1ccc(OC)c(O)c1)C2=O (stereo not drawn)	nt	nt	?	2%	nt
CCOc1ccc(N=NC2C(=O)N(C(N)=S)N=C2C)cc1 (stereo not drawn)	1%	-16%	0.32µM*	0.35µM*	3
